Each structure is given as a SMILES string. About 8,600 (12%) of roughly 69,000 compounds showed an effect of 50% or more. The list comes from a sample in which strong results are over-represented; it also holds similar structures and randomly drawn compounds.

In the experiment the test system is Plasmodium berghei. Put plainly: Screen against P. berghei liver stage (PbLuc), transformed with Luciferase, at 10uM. Format: functional, HepG2. Particulars: tested at 10 uM.
For the compound `COc1c(F)cc(-c2cn(CCn3c(C)cc(C)nc3=O)nn2)cc1Cl`, the INHIBITION is recorded as -4.68%.

`CNC(=O)c1cccnc1N1CCN(C/C=C/c2ccccc2)CC1`: the INHIBITION was 25.1%. `CN1CCCC1c1nccnc1-c1ccc(C(=O)O)cc1` (configuration not stated): the INHIBITION was -14.2%. The figure for `Cc1ccc(F)c(C(=O)Nc2c(C(N)=O)n[nH]c2C)c1` is -18.3%. As for `O=C(N1CCCO1)[C@@]12CCO[C@@H]1CCN(Cc1ccccc1)C2`, the figure is -10.4%. The figure for `Cc1cccc(CN2CCC3(CCN(c4cccnc4)C3=O)C2)n1` (configuration not stated) is 58.8%; for `c1cc(CNCc2ccc(-n3cncn3)nc2)cc(OC2CCCC2)c1` it is 75.4%. For the compound `Cc1cc(-c2cccc3c2CCNC3)cnc1-n1cnnc1`, the INHIBITION turned out to be 26.4%. The figure for `CC(=O)N1CCN(C(=O)CCNc2snc(Cl)c2C#N)CC1` is -27%; for `Cc1nn(C)c(Cl)c1C1CCCN1C(=O)c1ccc(O)nc1` (configuration not stated) it is 48.1%. As for `CSc1nccc(N2CCC(NCc3nc(C)cc(C)n3)CC2)n1`, the figure is 8.7%; as for `COc1cc(C(=O)NS(=O)(=O)c2ccc(C#N)cc2)ccc1C`, 15.5%. As for `Clc1ccccc1CCN1CCN(c2ccc3nncn3n2)CC1`, the figure is 72.8%; as for `Cc1cn2c(n1)CCC(NS(=O)(=O)c1cc(C)sc1C)C2` (configuration not stated), 61.5%. For the compound `Cc1ccc(NC2CCN(C(=O)c3cc(C)sc3C)CC2)nn1`, the INHIBITION came out at 9.14%. As to `CCC(CNS(=O)(=O)c1cccc(C(=O)OC)c1)N1CCCC1` (configuration not stated), the INHIBITION was determined as -39.2%. As for `COCCCC(=O)N(CCC(=O)O)Cc1ccc(F)c(F)c1`, the figure is 23.1%; as for `O=C([C@@H](O)Cc1ccccc1)N1CCCn2cncc2C1`, 18.6%. As for `CCc1nc2n(n1)CC(NCCC(=O)Nc1cc(C)on1)CC2` (configuration not stated), the figure is 7.08%.

With `COc1cc(N2C[C@H](OCc3cccnc3)[C@H]3OCCC[C@H]32)ncn1`, the INHIBITION is 10.6%.

In the case of `Cc1ccnc(NCc2ccccc2N2CCOCC2)n1`, the INHIBITION was determined as 46.3%. As to `CC(C)(NS(C)(=O)=O)c1nc(-c2ccc(F)c(F)c2)no1`, the INHIBITION came to -7.02%. For the compound `O=C(CCc1cc2n(n1)CCCNC2)N1CCSCC1`, the INHIBITION is -24.7%. As for `CCn1ncc2c1C(COC)CN(Cc1cnn(C)c1)C2` (configuration not stated), the figure is 68.8%. As for `CCNC(=O)c1ccc(NC2CCOC3(CCCC3)C2)nn1` (configuration not stated), the figure is 24.6%; as for `Cc1cccc(-c2nnn3c2COC(CNCc2nccs2)C3)c1` (configuration not stated), -10.2%. As for `Cc1cnccc1CCNC(=O)Nc1cnc(N(C)C)nc1`, the figure is 42.3%; as for `Cc1nc(O)cc(CN2C[C@H](NC(=O)C3CCCC3)[C@@H](C3CC3)C2)n1`, -69.6%; as for `O=C(Nc1nc2c(s1)CCC2)c1cccnc1N1CCOCC1`, 34%.

Consider `O=S(=O)(c1ccccc1Cl)N1CCc2nc(C3CCNCC3)ncc2C1`, for which the INHIBITION was 75.6%. Take `CC(CCc1ncnn1Cc1cccc(Cl)c1)N1CCCC1` (configuration not stated): the INHIBITION is reported as 49.3%. As for `O=C(c1ccncc1Cl)N1CCN(Cc2ccco2)C(CCO)C1` (configuration not stated), the figure is 16.2%; as for `O=C(c1cccs1)N1CCC2(CC1)CN(c1ccsc1)C(=O)CO2`, 22.9%. The figure for `COc1cc(N2CCc3ncnc(-c4ccncc4)c3CC2)ncn1` is 33%; for `CCNc1ccnc(NCC2(N(C)C)CCOCC2)n1` it is 39%. The figure for `Fc1ccc(CN2CCn3cc(Cn4cccn4)nc3C2)cc1` is -53.6%; for `CC(C)N(C)CCNC(=O)N1CCN(Cc2ccon2)CC1` it is -0.514%; for `CCn1cc(-n2cc3nc(N4CCCC4)[nH]cc-3c2=O)cn1` it is -29.6%.

As to `Fc1ccc(CN2CCC3(CCCN(c4nncs4)C3)C2)cc1` (configuration not stated), the INHIBITION is listed as -11.6%.

For `CC(C)(C)n1nnnc1CN(Cc1ccccc1)Cc1ccccc1Cl`, the INHIBITION is recorded as 91.6%. The figure for `OCCN(Cc1ccncc1)CC1(c2ccc(Cl)cc2)CCCC1` is 18.3%. The figure for `O=C(NCC1CC1)[C@@H]1CCO[C@@H]2CCN(CCc3ccccc3)C[C@H]21` is 47.1%; for `O=C1COc2cc(C(=O)NS(=O)(=O)c3cccc(Cl)c3)ccc2N1` it is 47%. As for `COc1cccc(N2CCN(Cc3ncc[nH]3)CC2=O)c1`, the figure is -26.5%; as for `O=C(Cc1c[nH]c2ncccc12)NCC(O)c1ccccc1F` (configuration not stated), 26.05%. Turning to `Cc1cccc(C)c1NC(=O)CC(CN1CCN(C)CC1)C(=O)O` (configuration not stated), the INHIBITION came to 5.21%.

`CCC(=O)Nc1cccc(C(=O)NCCC2=CSC3=NCCCN23)c1`: the INHIBITION was determined as 50.3%. Consider `Cn1ccnc1CN1CCC2(CC1)COCCN(S(C)(=O)=O)C2`, for which the INHIBITION is given as 36.5%.

For the compound `COc1ccccc1OC1(C(=O)O)CCN(c2nc(C)cnc2C)CC1`, the INHIBITION amounted to 56.5%. As for `Cn1cc([C@@H]2CN(S(=O)(=O)c3cccs3)C[C@H]2N)c2ccncc21`, the INHIBITION was determined as 41.9%. Take `COc1ncccc1NC(=O)N(Cc1ccc(C(N)=O)cc1)C1CC1`: the INHIBITION is reported as -35.7%. With `O=S(=O)(CCNCc1ccc2c(c1)CCO2)N1CCOCC1`, the INHIBITION is given as -3.19%. For the compound `CC1CCCCN1Cc1ccc(-c2ccccc2C(=O)O)cc1` (configuration not stated), the INHIBITION was 25.3%. The figure for `CN(Cc1csc(-c2ccccc2)n1)C(=O)CCn1ccccc1=O` is 66.9%; for `O=C1CC(c2cccs2)Cc2[nH]c(=O)ccc21` (configuration not stated) it is -32.1%. As for `CCc1ncc(C(=O)N(CCOC)Cc2ccccc2F)cn1`, the figure is 41.5%; as for `CN(C)Cc1cc(C2CCN(C(=O)C3CCCNC3)CC2)nn1C` (configuration not stated), 27.2%; as for `CCOc1ccc(CN2CCN(C(=O)c3ccc(C)n3C)CC2)cc1`, 74.8%. As for `Cc1cc(NC(=O)CN2CCN(c3nccs3)C(C)C2)no1` (configuration not stated), the figure is 19.2%; as for `NC(=O)NC(=O)CCN1CCC(C(=O)c2cc(F)ccc2F)CC1`, 40.5%; as for `CCC(Nc1nccc(C2CCCC2)n1)c1ccncc1` (configuration not stated), 84.1%.

`O=C(c1ccco1)N1CCCC(c2cc(C(F)F)n3ncnc3n2)C1` (configuration not stated): the INHIBITION is reported as 14.8%.

For the compound `CC(C)N1CCC[C@H]1C(=O)NCC1CCN(c2cnn(C)c(=O)c2)CC1`, the INHIBITION is 15.1%. As for `Cc1ncc(CC(=O)N2CCC3(CCC(=O)N(C4CC4)C3)CC2)c(=O)[nH]1`, the figure is 50.8%; as for `Cc1cc(N2CCN(Cc3nccn3C)CC2)cc(C)n1`, 4.92%; as for `CS(=O)(=O)CCOc1nc(-c2ccccc2Cl)no1`, -3.94%. On to `COCCN(Cc1sccc1C)C(=O)COc1cccnc1`, for which the INHIBITION is -32.6%. The figure for `Cc1noc(C)c1CCC(=O)N1CCCN(CC(N)=O)CC1` is 37.95%; for `Cc1ncccc1-c1cc2cccnc2n1CCCNC(=O)C(C)(C)C` it is 27.6%; for `COCC(=O)NC1(c2cccc(C(F)(F)F)c2)CCC1` it is 38.7%. With `Cc1sc(CNS(N)(=O)=O)nc1-c1ccc(Cl)cc1`, the INHIBITION came to -20.6%.

Take `CN(Cc1ccon1)C1CCN(c2cccc(-c3cscn3)c2)CC1`: the INHIBITION is 30.9%.

For `Cn1cnnc1SCC(=O)NC1CC(=O)N(CCc2cccc(Cl)c2)C1` (configuration not stated), the INHIBITION was 6.29%. The figure for `O=C(NCc1nncn1C1CCCCC1)C1COc2ccccc2C1` (configuration not stated) is 32.4%; for `Cn1nc(COc2cccnc2)c2c1CCN(CC1CC1)C2` it is 61.1%. As for `CN(C)c1ccc(CCCNC(=O)NCC(O)c2cccs2)cc1` (configuration not stated), the figure is 60.4%.

With `c1cncc(-c2ccc3c(c2)CCC32CCNCC2)c1`, the INHIBITION came to 57.1%.

As to `COCc1ncn2c1CN(C(=O)c1cnc3ccccc3c1)CC2`, the INHIBITION was found to be 33.2%.

`CCCS(=O)(=O)N1CCC(NC(=O)c2ccc(C)s2)CC1`: the INHIBITION is listed as -19.3%. In the case of `CS(=O)(=O)NC1CCCN(C(=O)Nc2ccccc2Cn2cccn2)C1` (configuration not stated), the INHIBITION is recorded as 20.9%. Take `CS(=O)(=O)NC1CC(=O)N(c2ccccc2Cl)C1` (configuration not stated): the INHIBITION is 28.7%. The figure for `CC(C(=O)NCc1cccs1)N1CCN(Cc2nccn2C)CC1` (configuration not stated) is 46.4%; for `Cc1c(CNCc2nn(-c3ccccc3)c3c2CCC3)cc(C#N)n1C` it is 63.6%. For `Cc1cccc(CCC(=O)Nc2ccnn2C2CCS(=O)(=O)C2)c1` (configuration not stated), the INHIBITION is 37.1%. As for `COCCN1CCC(C(=O)c2cc(F)ccc2F)CC1`, the figure is 5.03%; as for `COc1ccc(-c2ccccc2CCN)c(OC)c1OC`, 50.8%; as for `Cc1ccc(-c2cc(N)c(=O)n(CC(=O)NC3CCCCC3)n2)s1`, 55.2%. The figure for `CCCc1cc(C(=O)N[C@H](C)[C@@H](O)c2ccc(O)cc2)n(C)n1` is 20.3%; for `O=S(=O)(c1ccccc1)N1CCCC1c1cc[nH]n1` (configuration not stated) it is 18.9%; for `CCc1nc2c(s1)C(N(C)C(C)=O)CCC2` (configuration not stated) it is 6.33%. The figure for `CCc1nc(CN2CCCN(C(=O)c3cccn3C)CC2)cs1` is -69.6%; for `CCN(C)C(=O)CCC(=O)c1cccs1` it is 40.2%; for `CC(C)OCCOCc1cccc(NC(=O)NCc2ccncc2)c1` it is -18.2%.

For the compound `COCc1nc(C(=O)NS(=O)(=O)c2ccc(C)c(C)c2)cs1`, the INHIBITION is given as -1.7%. The figure for `Cc1cc(C)c2c(NCC3(O)CCCCC3)ncnc2n1` is 36.6%; for `CN1CCN(Cc2ccccc2CNC(=O)c2ccc(Br)cc2)CC1` it is 33.2%. The figure for `O=C(c1cc(=O)[nH]c(=O)[nH]1)N1CCCCC1c1ccc(F)cc1` (configuration not stated) is 30.1%; for `COC(=O)CN(C)C1CCc2ccccc21` (configuration not stated) it is 20.1%. As for `N#CCCN(Cc1ccco1)C(=O)c1ccc(OCC2CC2)cc1`, the figure is 69.5%; as for `Cc1cnn(C2CCCN(C(=O)c3cccc(Cn4ccnc4)c3)C2)c1` (configuration not stated), 42.9%; as for `O=C1COC2(CCN(CC3CCOCC3)CC2)CN1Cc1ccccn1`, 27.4%.

For `COc1ccc(CN(CCC#N)CCN2CCOCC2)cc1OC`, the INHIBITION turned out to be 43.4%. As for `Cc1cc(C)n(-c2cncc(NCCNC(=O)C(C)(C)C)n2)n1`, the figure is 34.9%; as for `CC(C)n1ccc2c(NC(=O)c3n[nH]c4c3CCC4)cccc21`, 76.9%; as for `Cc1ccc(C(=O)NS(=O)(=O)c2ccccc2Cl)c(=O)[nH]1`, 35.9%.

Consider `Cc1nc(CN2CCCC(NCc3sccc3C)C2)no1` (configuration not stated), for which the INHIBITION is recorded as 48.4%. In the case of `CCOCCOc1ccc(S(=O)(=O)N2CCc3c(nc[nH]c3=O)C2)cc1`, the INHIBITION is listed as 5.05%.

(Values after ChEMBL document CHEMBL4513216, “Probing the Open Global Health Chemical Diversity Library for Multistage-Active Starting Points for Next-Generation Antimalarials” (ACS Infect Dis, 2020).)
